Among the data in PubChem BioAssay (NCATS) are Potency and activity change, negative = inhibition values, retold here.

Records with an inconclusive call do not appear. Activity calls are given as the source filed them. Calls come from the whole dose curve; as a rule, active = well fitted curve in the direction sought with a large enough effect; inconclusive = small, poorly fitted or top-dose-only effect, or another doubt; inactive = no such curve, though single readings can be large; an effect the other way counts as inactive or inconclusive.
% is set by controls: 0 for no effect and ±100 for the full control effect; potency is the fitted concentration of half-maximal effect.

One assay deals with astro (control astrocytes). As to the kind of experiment: Drug repurposing screens with cells derived from glioblastoma tumor samples (AID 1345199). Note: nearly all actives have a fitted effect of over 40% in size. The note with it: viability, ATP luminescence, 48 h; series mostly up to 45.9 µM. The method in brief:
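Four patient lines of CD133+ GBM neurospheres were screened at several concentrations; hits were retested in those lines plus three slower-growing GBM lines, using 48-hour treatment and ATP-based viability.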
Consider `C[C@H]1C[C@@H]2[C@@H]([C@@H](O)C[C@@]3(C)[C@H]2CC[C@]3(O)C(=O)CO)[C@@]2(C)C=CC(=O)C=C12`, for which the Potency result is “inactive”.
On the same count and under the same terms, to `COC(=O)[C@]12CCC(C)(C)C[C@@H]1[C@@H]1C(=O)C=C3[C@@]4(C)C=C(C#N)C(=O)C(C)(C)[C@@H]4CC[C@@]3(C)[C@]1(C)CC2` belongs 3.16 µM (active); to `COc1c(N2C[C@@H]3CCCN[C@H]3C2)c(F)cc2c(=O)c(C(=O)O)cn(C3CC3)c12`, “inactive”.
For the compound `Nc1ccn([C@@H]2CS[C@H](CO)O2)c(=O)n1`, the Potency result is “inactive”.
Still for that read-out and setting: with `CC1(C)O[C@@H]2C[C@@H]3[C@H]4C[C@@H](F)C5=CC(=O)C=C[C@]5(C)[C@@]4(F)[C@@H](O)C[C@]3(C)[C@]2(C(=O)CO)O1` the entry was “inactive”; with `COc1ccc(CC2c3cc(OC)c(OC)cc3CC[N+]2(C)CCC(=O)OCCCCCOC(=O)CC[N+]2(C)CCc3cc(OC)c(OC)cc3C2Cc2ccc(OC)c(OC)c2)cc1OC` (stereo not given), “inactive”; with `O=C(O)CO.[NH2-].[NH2-].[Pt+2]`, “inactive”.
Still for that read-out and setting: with `CC[C@H]1CN2CCc3cc(OC)c(OC)cc3[C@H]2C[C@@H]1C[C@@H]1NCCc2cc(OC)c(OC)cc21` the figure was 0.447 µM (active).
On the same count and under the same terms, to `CC=CC1=C(C(=O)O)N2C(=O)[C@H](NC(=O)[C@H](N)c3ccc(O)cc3)[C@@H]2SC1` belongs “inactive”; to `COC(=O)C[C@](O)(CCCC(C)(C)O)C(=O)O[C@@H]1C(OC)=C[C@]23CCCN2CCc2cc4c(cc2[C@H]13)OCO4`, 0.251 µM (active).
Consider `C=C1C(=CC=C2CCC[C@]3(C)[C@@H]([C@H](C)C=C[C@H](C)C(C)C)CC[C@@H]23)C[C@@H](O)C[C@@H]1O`, for which the Potency is 25.1 µM (active).
On the same count and under the same terms, to `O=c1[nH]c(=O)n(C2CCCO2)cc1F` (stereo not given) belongs “inactive”; to `CN1c2cc(O)c(N=NC(N)=O)cc2CC1S(=O)(=O)O` (stereo not given), “inactive”.

Tested on in another assay: not listed separately
The assay can be described thus: qHTS assay to identify inhibitors of the type 1 interferon - major histocompatibility complex class I in skeletal muscle: Counter screen cell viability and HiBit confirmation (AID 1347412). Note: nearly all actives have a fitted effect of over 60% in size. The note with it: iHSKM muscle cells + IFN-b, HiBiT or CellTiter-Glo, 24 h; HiBiT. The method in brief: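 HLA-B*08:01–HiBiT knock-in immortalized human myoblasts (C25cl48) stimulated with 4.0 ng/ml human IFN-beta and dosed with compound in a 12-point 1:3 titration (top final 46 uM). After 24 hrs at 37 C, HiBiT lytic luminescence or CellTiter Glo ATP read out.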
Regarding `Cc1ccc(-c2ncn(-c3ccc(Nc4nccc(-c5cccc(N6CCOCC6)c5)n4)cc3)n2)cn1`, the Potency was 2.49 µM (active).
The same measure, in the same setting: to `CC(C)(C)c1cnc(CSc2cnc(NC(=O)C3CCNCC3)s2)o1` belongs 0.351 µM (active).
`CC(C)C[C@H](NC(=O)CNC(=O)c1cc(Cl)ccc1Cl)B(O)O`: the Potency is 0.557 µM (active).
Same read-out and setting: to `CC(C)[C@H](C(=O)Nc1ccc(C(=O)NO)cc1)c1ccccc1` belongs 1.11 µM (active); to `O=C(NC1CCNCC1)c1[nH]ncc1NC(=O)c1c(Cl)cccc1Cl`, 0.442 µM (active); to `CC[C@@H]1C(=O)N(C)c2cnc(Nc3ccc(C(=O)NC4CCC(N5CCN(CC6CC6)CC5)CC4)cc3OC)nc2N1C(C)C` (stereo not given in full), 6.25 µM (active).
Still for that read-out and setting: to `CN1CCN(c2cc(C(=O)Nc3ccc4c(c3)-c3c(c(C(N)=O)nn3-c3ccc(F)cc3)CC4)c(Cl)cn2)CC1` belongs 22.2 µM (active).
On the same count and under the same terms, with `CCN1CCN(Cc2ccc(-c3cc4c(N[C@H](C)c5ccccc5)ncnc4[nH]3)cc2)CC1` the figure was 19.8 µM (active); with `COc1cccc2c(NCc3ccccc3)nc(-n3c(N)nc4ccccc43)nc12`, 12.5 µM (active); with `CC(C)c1ccc(Cn2ccc3c4c(N)nc(NC5CC5)nc4ccc32)cc1`, 17.6 µM (active).
For `COC(=O)C[C@](O)(CCCC(C)(C)O)C(=O)O[C@@H]1C(OC)=C[C@]23CCCN2CCc2cc4c(cc2[C@H]13)OCO4`, the Potency was 0.279 µM (active).
Turning to `COCCn1c2c([n+](Cc3cnccn3)c1C)C(=O)c1ccccc1C2=O`, the Potency is 1.98 µM (active).
Take `CN(c1ncccc1CNc1nc(Nc2ccc3c(c2)CC(=O)N3)ncc1C(F)(F)F)S(C)(=O)=O`: the Potency was 4.97 µM (active).
Consider `C[C@@]12O[C@@H](C[C@]1(O)CO)n1c3ccccc3c3c4c(c5c6ccccc6n2c5c31)CNC4=O`, for which the Potency was 0.701 µM (active).
`Cc1cc(Nc2nc(N[C@@H](C)c3ccc(F)cc3)c(C#N)cc2F)n[nH]1`: the Potency was 2.22 µM (active).
With `CC[C@H](CO)Nc1nc(NCc2ccccc2)c2ncn(C(C)C)c2n1`, the Potency is 17.6 µM (active).
As for `Cc1cc(Nc2cc(NC(=O)c3c(Cl)cccc3Cl)ccn2)nc(N)n1`, the Potency was 2.79 µM (active).
`c1cc(-c2cnn3cc(-c4ccc(OCCN5CCCCC5)cc4)cnc23)ccn1`: the Potency was 14 µM (active).
On the same count and under the same terms, to `O=c1[nH]nc(Sc2ncc([N+](=O)[O-])s2)n1-c1ccc2c(c1)OCCO2` belongs 14 µM (active).

Staying with this assay, now noted: iHSKM muscle cells + IFN-b, HiBiT or CellTiter-Glo, 24 h; HiBiT; at 45.9 µM (top of the series).
`NC(=O)c1c(OCc2c(F)cc(Br)cc2F)nsc1NC(=O)NCCCCN1CCCC1`: the activity change, negative = inhibition is -22.6% (inactive).
As for `CC(C)(C)c1cc(C(C)(C)C)c(NC(=O)c2c[nH]c3ccccc3c2=O)cc1O`, the activity change, negative = inhibition is -18% (inactive).
On the same count and under the same terms, to `Cn1cncc1[C@@](N)(c1ccc(Cl)cc1)c1ccc2c(c1)c(-c1cccc(Cl)c1)cc(=O)n2C` belongs -17.7% (inactive).

Still in this assay, the particulars now being: iHSKM muscle cells + IFN-b, HiBiT or CellTiter-Glo, 24 h; Viability.
`CN1CCN(c2cc(C(=O)Nc3ccc4c(c3)-c3c(c(C(N)=O)nn3-c3ccc(F)cc3)CC4)c(Cl)cn2)CC1`: the Potency was 27.9 µM (active).
On the same count and under the same terms, to `COc1cccc2c(NCc3ccccc3)nc(-n3c(N)nc4ccccc43)nc12` belongs 17.6 µM (active); to `CC(C)c1ccc(Cn2ccc3c4c(N)nc(NC5CC5)nc4ccc32)cc1`, 27.9 µM (active); to `COCCn1c2c([n+](Cc3cnccn3)c1C)C(=O)c1ccccc1C2=O`, 2.49 µM (active).
The same measure, in the same setting: to `C=CC(=O)Nc1cc2c(Nc3ccc(F)c(Cl)c3)ncnc2cc1C#CC(C)(C)N1CCN(C)CC1` belongs 22.2 µM (active).
